The nature of assay [1]: viability loss in HepG2 hepatoma cells – cell-based, cherry-picks, set 2, cytotoxicity control, dose response (AID 687002).
Assay [2] in a line: viability loss in HeLa cells – cell-based, ATP luminescence, cherry-pick samples, cytotoxicity control, dose response (AID 687004;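 active = a fitted half-maximal concentration no higher than twice the top valid tested dose, with signal falling as cells die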).
The nature of assay [3]: PAX8 transcriptional activity inhibition in RMG-I – RMG-I cells, luciferase, cherry-pick, dose response (AID 687027;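 active = every replicate test run called active, with the signal dropping as expected and potency within twice the top valid dose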).
A short description of assay [4]: RMG-1 ovarian cancer cell viability loss – cherry-pick, dose response (AID 687029;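 active = signal drop whose fitted half-maximal concentration is at most twice the top valid dose, in every test run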;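 note: cells exposed to compound for 96 hours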).
Assay [5] is described as follows: IOSE-T80 viability loss, PAX8-independent line – cell-based, cherry-pick, selectivity assay for PAX8 inhibitor project, dose response (AID 687032;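 active = fitted half-maximal concentration for viability loss no higher than twice the top valid dose, in every repeat run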;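 note: cells exposed to compound for 96 h before reading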).
Assay [6] is described as follows: CMV-driven luciferase expression suppression in HEK293 – cell-based, luminescence, dry powder, counter-screen for Pax8 inhibitor project, dose response (AID 743020;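 active = signal-lowering compounds whose fitted half-maximal concentration is at or below twice the top tested dose in every run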;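 note: HEK293 cells stably expressing the CMV luciferase reporter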). A general note: Counterscreens check selectivity or assay interference.
The nature of assay [7]: general cell-killing toxicity readout – plate reader, dry powder samples, cytotoxicity control for PAX8 inhibitor project, dose response (AID 743021; call rule not given here).

Results with a measured potency or affinity are listed apart. Records with an inconclusive call do not appear. Unmarked numbers belong to inactive results. The source made the active and inactive calls.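 Rule for the calls, unless noted: active = a dose-response fit showing signal loss, with half-maximal concentration no higher than twice the top tested dose; inconclusive = flat fit between 30% and 70% signal loss, or poor fit; inactive = the rest.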

On to `COc1ccccc1NC(=S)NCc1ccccc1Cl`, for which the outcome in assay [1] and in assay [2] was inactive. In the case of `CC(C)c1ccccc1NC(=S)NN(Cc1ccccc1)c1ccccc1`, the molecule was called inactive in assay [1]. Take `COc1ccc(C(=O)NC(=S)Nc2ccccc2N2CCCCC2)cc1[N+](=O)[O-]`: the outcome in assay [1] and in assay [2] was inactive. For `COc1cc(OC)c(N(C)C(=O)c2cn(C)c(=O)c3cc(OC)c(OC)cc23)cc1Cl`, the molecule was called inactive in assay [1] and in assay [2].

On to `CCCCN1C(=S)NC[C@@H]1Cc1ccccc1`, for which the molecule was classed as inactive in assay [1] and in assay [2]. Turning to `COC(=O)C1=C(C)N(CC(C)C)C(=S)NC1c1ccc(-c2ccccc2)cc1` (stereo not drawn), the result in assay [1] was inactive. As for `COC(=O)C1=C(C)N(Cc2ccc(F)cc2)C(=S)NC1c1ccc(Cl)cc1` (stereo not drawn), the molecule was called inactive in assay [1].

As to `COc1ccc(N2CCN(C(=O)Cc3cccs3)CC2)cc1`, the molecule was classed as inactive in assay [1] and in assay [2]. Consider `C[C@H](CO)N1C[C@H](C)[C@H](CN(C)C(=O)Nc2ccc3c(c2)OCO3)Oc2ncc(C#CC(C)(C)O)cc2C1=O`, for which the molecule was classed as inactive in assay [1] and in assay [2]. As to `COC(=O)C1=C(C)N(Cc2ccccc2)C(=S)NC1c1ccc(Cl)cc1` (stereo not drawn), the call in assay [1] and in assay [2] was inactive. For `COc1ccccc1/C=N/NC(=S)NCc1ccco1`, the result in assay [1] and in assay [2] was inactive. As for `NC(=S)N/N=C/c1ccc(-c2cc(Cl)ccc2Cl)o1`, in assay [1], the call was inactive. For `CCc1ccc(C(C)NC(=S)NCc2ccc(F)cc2)cc1` (stereo not drawn), the molecule was classed as inactive in assay [1] and in assay [2]. Turning to `COC(=O)C1=C(C)N(Cc2ccccc2)C(=S)N[C@H]1c1cccc(F)c1`, the molecule was called inactive in assay [1]. Take `CCN1C(=S)N[C@@H](c2ccccc2)C(C(=O)OC)=C1C`: the result in assay [1] and in assay [2] was inactive. In the case of `Cc1ccc(C(=O)NC(=S)Nc2ccccc2N2CCCC2)cc1[N+](=O)[O-]`, the molecule was classed as inactive in assay [1] and in assay [2]. Take `Cc1cc(Cl)ccc1NC(=S)NCc1ccc(F)cc1`: the molecule was classed as inactive in assay [1] and in assay [2]. Turning to `COc1ccc(CNC(=S)NCc2ccc(OC)cc2)cc1`, the result in assay [1] and in assay [2] was inactive. With `Cc1c(C(=O)NC(=S)Nc2ccccc2N2CCCC2)cccc1[N+](=O)[O-]`, the result in assay [1] and in assay [2] was inactive.

On to `Cc1ccc2nc(C)c3c(c2c1)OC(C(C)(Cl)Br)C3` (stereo not drawn), for which the molecule was called inactive in assay [1]. Turning to `O=C(COC(=O)CCC1CCCC1)Nc1nc2c(F)c(F)c(F)cc2s1`, the molecule was called inactive in assay [1] and in assay [2]. For `O=C(CN(c1ccc(F)cc1)S(=O)(=O)c1ccccc1)N1CCOCC1`, the call in assay [1] and in assay [2] was inactive. Consider `COC(=O)C1=C(C)N(Cc2ccccc2)C(=S)N[C@H]1c1cccc(C(F)(F)F)c1`, for which, in assay [1], the molecule was classed as inactive. The same measure, in the same setting: for `Cc1ccc(OCCn2c(=S)[nH]c3ccccc32)c(C(C)C)c1` the value was “inactive”; for `COc1ccc(C(=O)NC(=S)Nc2ccccc2N2CCOCC2)cc1[N+](=O)[O-]`, “inactive”.

Regarding `COc1cccc(NC(=S)NC(=O)Cc2ccc(Cl)cc2)c1`, the outcome in assay [1] and in assay [2] was inactive.

In the case of `CCCOc1ccc(CNC(=S)NCc2ccc(OC(C)C)cc2)cc1`, the result in assay [1] and in assay [2] was inactive.

`C[C@H]1CCCCO[C@@H](CN(C)Cc2ccncc2)[C@@H](C)CN([C@@H](C)CO)C(=O)c2cc(NC(=O)Nc3ccccc3)ccc2O1`: the outcome in assay [1] and in assay [2] was inactive. As for `O=C(NC(=S)Nc1ccccc1N1CCOCC1)c1ccc(Br)cc1`, the result in assay [1] and in assay [2] was inactive.

Take `COC(=O)C1=C(C)N(Cc2ccc(Cl)cc2)C(=S)NC1c1ccc(Br)cc1` (stereo not drawn): the molecule was classed as inactive in assay [1] and in assay [2]. As to `Cc1cc(C)c(NC(=O)C2CCCN2CCC(C)C)c(C)c1` (stereo not drawn), in assay [1], the molecule was classed as inactive. On to `O=C(CSc1ncnc2c1cnn2-c1cccc(Cl)c1)NCC1CCCO1` (stereo not drawn), for which the result in assay [1] and in assay [2] was inactive. Turning to `COC(=O)C1=C(C)N(Cc2ccc(Cl)cc2)C(=S)NC1c1ccc(F)cc1` (stereo not drawn), the molecule was called inactive in assay [1] and in assay [2].

On to `COC(=O)C1=C(C)N(Cc2ccccc2)C(=S)NC1c1ccc(Br)cc1` (stereo not drawn), for which the molecule was called inactive in assay [1] and in assay [2].

`S=C(NCc1ccccc1)NCC1COc2ccccc2O1` (stereo not drawn): the outcome in assay [1] and in assay [2] was inactive. For `O=C(NC(=S)Nc1ccccc1N1CCOCC1)c1cccc([N+](=O)[O-])c1`, the call in assay [1] and in assay [2] was inactive. With `COC(=O)C1=C(C)N(Cc2ccc(F)cc2)C(=S)NC1c1ccc(F)cc1` (stereo not drawn), the outcome in assay [1] was inactive. Consider `S=C(Nc1ccccc1)Nc1cc(Cl)ccc1Oc1ccccc1`, for which the result in assay [1] and in assay [2] was inactive. Consider `COC(=O)C1=C(C)N(Cc2ccc(Br)cc2)C(=S)NC1c1ccc(OC)cc1` (stereo not drawn), for which the molecule was called inactive in assay [1] and in assay [2]. As to `Fc1ccccc1NC(=S)NCCc1cccc(Cl)c1`, the molecule was called inactive in assay [1] and in assay [2]. `COc1ccccc1NC(=S)NCc1ccc(Cl)cc1`: the outcome in assay [1] and in assay [2] was inactive. As to `COc1cccc(NC(=S)N2CCC(Cc3ccccc3)CC2)c1`, the result in assay [1] and in assay [2] was inactive. As for `COC(=O)C1=C(C)N(Cc2ccc(F)cc2)C(=S)NC1c1cccc(Cl)c1` (stereo not drawn), the outcome in assay [1] and in assay [2] was inactive. Regarding `Fc1ccccc1NC(=S)NN(Cc1ccccc1)c1ccccc1`, the molecule was classed as inactive in assay [1] and in assay [2]. Consider `O=C(NC(=S)NCC1COc2ccccc2O1)c1ccc(Cl)cc1` (stereo not drawn), for which the molecule was called inactive in assay [1] and in assay [2]. Turning to `COC(=O)C1=C(C)N(Cc2ccc(Cl)cc2)C(=S)NC1c1ccc(OC)cc1` (stereo not drawn), the molecule was classed as inactive in assay [1] and in assay [2].

With `COC(=O)C1=C(C)N(Cc2ccc(F)cc2)C(=S)NC1c1cccc(F)c1` (stereo not drawn), the molecule was called inactive in assay [1] and in assay [2]. Regarding `C[C@@H]1CN([C@H](C)CO)S(=O)(=O)c2ccc(C#Cc3ccccn3)cc2O[C@H]1CN(C)Cc1ccccc1`, the outcome in assay [1] and in assay [2] was inactive. For `S=C(Nc1ccccc1Oc1ccccc1)Nc1cccc(Cl)c1Cl`, the molecule was called inactive in assay [1] and in assay [2]. As to `CO[C@@H]1CN(C)C(=O)c2ccc(NC(C)=O)cc2OC[C@@H](C)N(C(=O)Cc2cccnc2)C[C@H]1C`, the result in assay [1] and in assay [2] was inactive. With `C[C@H](CO)N1C[C@H](C)[C@@H](CN(C)S(=O)(=O)c2cn(C)cn2)Oc2c(NC(=O)Nc3ccccc3)cccc2C1=O`, the result in assay [1] and in assay [2] was inactive. Regarding `CC=Cc1ccc2n(c1=O)C[C@@H]1[C@@H](CO)[C@H](C(=O)N3CCc4ccccc4C3)N(C(=O)C3CC3)[C@H]21` (mixture of isomers), the molecule was called inactive in assay [1] and in assay [2].

In the case of `C[C@H](CO)N1C[C@H](C)[C@@H](CN(C)Cc2ccc(Oc3ccccc3)cc2)Oc2ccc(NS(=O)(=O)c3cn(C)cn3)cc2CC1=O`, the result in assay [1] and in assay [2] was inactive.

As to `COC(=O)C1=C(C)N(CC(C)C)C(=S)NC1c1ccc(Cl)cc1` (stereo not drawn), the molecule was called inactive in assay [1] and in assay [2].

On to `Cc1cccc2sc(N3CCN(C(=O)c4cccs4)CC3)nc12`, for which the outcome in assay [1] and in assay [2] was inactive.

Consider `O=C(N[C@@H]1CC[C@@H](CCn2cc(-c3ccccc3)nn2)O[C@H]1CO)c1cnccn1`, for which the molecule was called inactive in assay [1] and in assay [2]. Turning to `COC(=O)C1=C(C)N(Cc2ccc(Br)cc2)C(=S)NC1c1ccccc1` (stereo not drawn), the molecule was called inactive in assay [1] and in assay [2]. `CCc1ccc(C(=O)NC(=S)NCc2cccnc2)cc1`: the call in assay [1] and in assay [2] was inactive.

For the molecule `Cc1c(Cl)cccc1NC(=S)NCCc1ccc(Cl)cc1`, the outcome in assay [1] and in assay [2] was inactive.

For `CCOC(=O)NC(=S)Nc1ccc(C(C)(C)C)cc1`, the call in assay [1] and in assay [2] was inactive.

For `S=C(NCCCc1ccccc1)Nc1ccccc1`, the result in assay [1] and in assay [2] was inactive. Turning to `O=C(C[C@H]1CC[C@@H]2[C@H](COC[C@@H](O)CN2C(=O)c2cnccn2)O1)NCc1ccc(Oc2ccccc2)cc1`, the call in assay [1] and in assay [2] was inactive. On to `COC(=O)C1=C(C)N(CC(C)C)C(=S)NC1c1ccc(F)cc1` (stereo not drawn), for which the molecule was classed as inactive in assay [1] and in assay [2]. As for `O=C(NC(=S)Nc1cc(Cl)ccc1N1CCOCC1)c1ccccc1[N+](=O)[O-]`, the molecule was called inactive in assay [1] and in assay [2].

In the case of `Cc1ccc(C(=O)NC(=S)Nc2ccc(N3CCOCC3)cc2)cc1`, the result in assay [1] and in assay [2] was inactive. For `COC(=O)C1=C(C)N(Cc2ccccc2)C(=S)NC1c1cccc(Br)c1` (stereo not drawn), the molecule was classed as inactive in assay [1] and in assay [2].

For `Cc1cc(C)c2nc(N3CCN(C(=O)c4cccs4)CC3)sc2c1`, the call in assay [1] and in assay [2] was inactive. As to `COC(=O)C1=C(C)N(CC(C)C)C(=S)NC1c1cccc(F)c1` (stereo not drawn), the molecule was classed as inactive in assay [1] and in assay [2]. Take `O=C(NC(=S)Nc1ccccc1N1CCCC1)c1ccc([N+](=O)[O-])cc1`: the call in assay [1] and in assay [2] was inactive. Regarding `COC(=O)C1=C(C)N(C)C(=S)NC1c1ccccc1` (stereo not drawn), the outcome in assay [1] and in assay [2] was inactive. Turning to `COC(=O)C1=C(C)N(Cc2ccc(Br)cc2)C(=S)NC1c1cccc(Cl)c1` (stereo not drawn), the molecule was classed as inactive in assay [1] and in assay [2]. As for `C[C@@H]1CN([C@H](C)CO)C(=O)Cc2cc(NC(=O)NC3CCCCC3)ccc2O[C@@H]1CN(C)Cc1ccccc1`, the call in assay [1] and in assay [2] was inactive. For `COC(=O)C1=C(C)N(Cc2ccc(F)cc2)C(=S)NC1c1cccc(Br)c1` (stereo not drawn), the molecule was classed as inactive in assay [1] and in assay [2]. For `COC(=O)C1=C(C)N(Cc2ccc(Cl)cc2)C(=S)NC1c1ccccc1` (stereo not drawn), the result in assay [1] and in assay [2] was inactive. For `Cc1cc(C(=O)NC(=S)Nc2ccccc2N2CCOCC2)ccc1[N+](=O)[O-]`, the outcome in assay [1] and in assay [2] was inactive.

Consider `O=C(NC(=S)Nc1ccccc1N1CCCC1)c1ccccc1[N+](=O)[O-]`, for which the molecule was classed as inactive in assay [1] and in assay [2]. Take `S=C(Nc1cccc(Cl)c1)Nc1ccccc1Oc1ccccc1`: the result in assay [1] and in assay [2] was inactive.

On to `Cc1csc(NC(=O)C(C)Oc2ccc(Br)cc2)n1` (stereo not drawn), for which the outcome in assay [3], in assay [4], in assay [5], in assay [6] and in assay [7] was inactive. As to `O=C(c1cccs1)N1C[C@H](O)[C@@H](n2cc(C3CC3)nn2)C[C@@H]1c1ccccc1`, the molecule was called inactive in assay [3], in assay [4], in assay [5], in assay [6] and in assay [7].

For the origin of these results see PubChem BioAssay.
